Results: PubChem BioAssay AID504707 (The Scripps Research Institute Molecular Screening Center, 2011)
The whole screen tested about 340,000 compounds, of which about 280 (0.082%) were called active. The entries come from a sample that favours actives as a whole. A number with no mark means an inactive call.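 The calls were made as follows: active = percent activation above the mean of all tested compounds plus 3 SD (cut at about 19% in these data); inactive = the rest.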

Each molecule was assayed against cAMP-dependent protein kinase type I-alpha regulatory subunit (Bos taurus) + cAMP-dependent protein kinase catalytic subunit beta (Mus musculus) (UniProt P00514+P68181) (assay: compounds dissociating PKAc from R1A subunit – biochemical, fluorescence polarization, Cy5-IP20, bovine R1A, mouse PKAc, primary screen (AID 504707;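 also: higher means more PKAc released from R1A so a rise in polarization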)). Conditions: PKA-R1A dissociation, at 11.4 µM, active compounds read high, scaled: DMSO 0%, 113 µM cGMP 100%.
Molecule `COc1ccc(S(=O)(=O)N2CCC(C(=O)NCCC(=O)Nc3ccccc3OC)CC2)cc1` has an activation of -8.6%.
Work on `CC1=C(C(=O)N2CCOCC2)CC(CC(=O)NCc2cccc3ccccc23)C(=O)N1CCC1=CCCCC1` (stereo not drawn) yielded an activation of -16.2%.
`Cc1ccccc1NC(=O)Cc1nc(COC(=O)CNC(=O)c2ccc(Cl)cc2Cl)cs1` was tested, and the activation was 4.88%.
`CCOc1cc(C(=O)Nc2ccc(S(=O)(=O)Nc3cnc4ccccc4n3)cc2)cc(OCC)c1OCC` was tested, and the activation was -1.58%.
With `CC(=O)Nc1ccc2c3c(ccc([N+](=O)[O-])c13)CC2` the activation was 1.42%.
`Cc1ccc2nsnc2c1NC(=O)c1ccccc1[N+](=O)[O-]` showed an activation of -6.39%.
Work on `CCC(=O)N1CCc2cc(S(=O)(=O)CCC(=O)N3CCN(c4ccccc4F)CC3)ccc21` yielded an activation of 2.69%.
For `Cc1cc(C)c2c(=O)n3c(nc2c1)C(CC(C)C)NC(=O)c1cc2ccccc2cc1-3` (stereo not drawn), the activation was -8.23%.
In the case of `COc1ccc(Cl)cc1NC(=O)CN(C)C(=O)c1cn(-c2ccccc2)nc1-c1cccs1`, the activation is reported as -7.71%.
For `C#Cc1cc(N2CCN(C(=O)c3ccoc3)CC2)n2nc(-c3cccc(Cl)c3)cc2n1`, the activation was -0.28%.
For `CCCNC(=O)C1CC(=O)N(c2ccc(OCc3ccccc3)cc2)C1` (stereo not drawn), the activation was 3.3%.
Work on `Cc1ccc(CCNC(=O)CN2C(=O)CSc3ccc(S(=O)(=O)N4CCOCC4)cc32)cc1` yielded an activation of -7.23%.
For `CCN(CC)C(=O)C1=C(C)N(Cc2ccc(C(C)(C)C)cc2)C(=O)C(CC(=O)NCc2cccc3ccccc23)C1` (stereo not drawn), the activation was -15.8%.
For `CC(OC(=O)c1cccnc1Cl)C(=O)NC1CCCCC1` (stereo not drawn), the activation was 0.33%.
In the case of `O=C(Nc1ccc2c(c1)[C@@H]1C[C@@H](CC(=O)N3CCCCC3)O[C@@H](CO)[C@@H]1O2)NC1CCCCC1`, the activation is reported as 19.6% (active).
Work on `CC(C)n1ncc2c(C(=O)N3CCN(Cc4cccs4)CC3)cc(C3CC3)nc21` yielded an activation of 1.11%.
With `COc1ccc(NC(=O)c2cc(=O)[nH]c3ccccc23)cc1S(=O)(=O)N1CCOCC1` the activation was 3.45%.
Molecule `CCN1CCN(CCNC(=O)c2ccc3c(c2)NC(=O)/C(=C\c2cccc(Cl)c2)S3)CC1` has an activation of -8.75%.
With `C[C@@H]1CN([C@H](C)CO)S(=O)(=O)c2ccc(C#CC3CCCCC3)cc2O[C@H]1CN(C)C(=O)Cc1ccncc1` the activation was -5.17%.
In the case of `C[C@H]1CN([C@@H](C)CO)C(=O)CCCn2nncc2CO[C@@H]1CN(C)S(=O)(=O)c1cccc(C#N)c1`, the activation is reported as -0.38%.
`CCCn1nnnc1NCc1ccc(OC)cc1` showed an activation of -2.85%.
Molecule `CC1=C(C(=O)Nc2cccc(C(=O)NCC(C)c3ccccc3)c2)SCCO1` (stereo not drawn) has an activation of 9.58%.
`Cc1ccc(C=O)c([B-](F)(F)F)c1` gave an activation of -6.39%.
Molecule `COc1ccc2c(c1)CCCO[C@]21O[C@H](CCO)C[C@H](O)[C@H]1O` has an activation of -17.7%.
With `Cc1ccc(-c2ccc(CN3C(C(C)C)C(=O)N(Cc4cn(CCC5OCCCO5)nn4)CCS3(=O)=O)cc2)cc1` (stereo not drawn) the activation was -3.03%.
`COc1cc2ccc(C(C)=O)c(O)c2cc1OC` was tested, and the activation was 4.58%.
`CCc1nc2c(=O)[nH]cnc2o1` gave an activation of 12.2%.
For `N#Cc1ccc(OCC(=O)Nc2nc(-c3ccccn3)cs2)cc1`, the activation was 8.97%.
`O=C(Nc1ccc(Cl)cn1)c1ccccc1-c1ccccc1` was tested, and the activation was -2.35%.
For `CCOc1ccc(C2NC(=S)NC3=C2CCc2ccccc23)cc1` (stereo not drawn), the activation was -2.38%.
`O=C(C[C@H]1C[C@@H]2c3cc(NC(=O)C4CCC4)ccc3O[C@@H]2[C@H](CO)O1)NC1CCCCC1` showed an activation of -5.02%.
With `Cc1ccc(S(=O)(=O)/N=C2\C=C(NS(=O)(=O)c3ccc(C)cc3)C(=O)c3ccccc32)cc1` the activation was -6.85%.
With `O=C(COc1ccc(Br)cc1)OCC(=O)c1ccc[nH]1` the activation was -8.33%.
In the case of `O=C(CSc1ccc(Cl)cc1)NC1CC1`, the activation is reported as -0.65%.
`COC(=O)C[C@H]1C[C@@H]2c3cc(NC(=O)Nc4ccccc4)ccc3O[C@@H]2[C@@H](CO)O1` showed an activation of 1.1%.
`O=C(NN=Cc1ccc2c(c1)CCC2)c1ccccc1O` was tested, and the activation was 10.6%.
For `Cc1ccc(NC(=O)Cn2sc3ccccc3c2=O)cc1`, the activation was 8.53%.
`CC(C)CC1C(=O)N(Cc2cn(Cc3ccco3)nn2)CCS(=O)(=O)N1Cc1ccc(-c2ccc(Cl)c(Cl)c2)cc1` (stereo not drawn) gave an activation of -7.28%.
`CC1CCN(C(=O)CSc2nnc(-c3ccco3)n2N)CC1` was tested, and the activation was -3.33%.
`Cc1ccc(S(=O)(=O)N2C[C@H]3C(=O)C[C@@H](c4cccc5ccccc45)N(S(=O)(=O)c4ccc(C)cc4)[C@H]3C[C@H]2c2ccc(Cl)cc2)cc1` showed an activation of 1.48%.
`C[C@H]1CN([C@@H](C)CO)C(=O)CCCn2cc(nn2)CO[C@@H]1CN(C)S(=O)(=O)c1ccc(-n2cccn2)cc1` showed an activation of 4.21%.
In the case of `Cc1noc(C)c1S(=O)(=O)N(C)C[C@H]1OCCCC[C@@H](C)Oc2ccc(NC(=O)CCCN(C)C)cc2C(=O)N([C@H](C)CO)C[C@@H]1C`, the activation is reported as -9.82%.
For `CC1=C(C(=O)N(C)C)CC(CC(=O)NCCc2ccccn2)C(=O)N1CCC1=CCCCC1` (stereo not drawn), the activation was 3.98%.
Work on `O=S1(=O)CCN(C2CCCCCCCCCCC2)CC1` yielded an activation of 7.32%.
`COCCn1c(SCC(=O)Nc2ccc(F)cc2F)nc2c(c1=O)SCC2` showed an activation of -3.58%.
Work on `CCCCCCNC(=O)O[C@]12C[C@@H](C(=O)OC)[C@@H](C(=O)OC)C[C@@]1(O)CN(S(=O)(=O)c1ccc(C)cc1)C2` yielded an activation of -13.7%.
`COc1ccc(NC(=O)C[C@H]2C(=O)N(CCc3ccccc3)C[C@@H]2C)cc1` gave an activation of -0.95%.
Work on `O=C(COC(=O)c1cccc(Cl)c1Cl)NC1CCCCCC1` yielded an activation of -4.58%.
`Cc1cccc(S(=O)(=O)N(C)C[C@@H]2OCc3cnnn3CCCC(=O)N([C@H](C)CO)C[C@@H]2C)c1` gave an activation of 1.99%.
With `CCc1cc(C(=O)N(CC)CC(=O)Nc2c(F)cccc2F)sc1C` the activation was 2.41%.
For `COc1ccc(C(CNC(=O)CSc2ccccc2)N2CCOCC2)cc1` (stereo not drawn), the activation was -7.96%.
`CCCC(=O)Nc1ncnc2c1ncn2[C@@H]1O[C@@H]2OP(=O)(O)OC[C@H]2[C@H]1OC(=O)CCC` was tested, and the activation was 49.2% (active).
In the case of `Cc1ccc(C(=O)OCC(=O)N2CC(C)CC(C)C2)cc1S(=O)(=O)N1CCCCC1` (stereo not drawn), the activation is reported as 2.86%.
`Cc1ccc(-c2ccc(CN3C(C(C)C)C(=O)N(Cc4cn(CCC5OCCO5)nn4)CCS3(=O)=O)cc2)cc1` (stereo not drawn) showed an activation of -8.79%.
Work on `O=Cc1cn(CCOc2ccc(F)cc2)c2ccccc12` yielded an activation of 1.87%.
Work on `Cc1ccc(Cc2c(-c3ccccc3)nc3ccc(Cl)cn23)cc1` yielded an activation of -1.62%.
`CCOC(=O)C=Cc1ccc(C(=O)OCC)[nH]1` showed an activation of 1.4%.
`CC(C)CC1C(=O)N(Cc2cn(CC3CCCCC3)nn2)CCS(=O)(=O)N1Cc1ccc(-c2ccc(Cl)cc2)cc1` (stereo not drawn) showed an activation of -4.01%.
With `O=C(CNC(=O)N1CC(=O)Nc2ccccc21)Nc1ccc(Br)cc1F` the activation was -0.99%.
In the case of `CCc1ccccc1OCC(=O)Nc1nnc(C2CC2)s1`, the activation is reported as 8.59%.
For `Cc1cccc(C(=O)OCC(=O)Nc2sccc2C(N)=O)c1C`, the activation was 3.56%.
With `C[C@H]1CN([C@@H](C)CO)C(=O)CCCn2cc(nn2)CO[C@@H]1CN(C)C(=O)Nc1ccccc1` the activation was -15.3%.
For `CCCn1c(N)c(C(=O)CSc2nnc(Cc3cccs3)n2C2CC2)c(=O)[nH]c1=O`, the activation was 9.54%.
`Cc1ccc(S(=O)(=O)NN=C2CC(C)(C)CC(=O)C2(C)C)cc1` showed an activation of -0.8%.
`CCOc1ccc(C(=O)Nc2ccc(S(=O)(=O)Nc3cc(C)on3)cc2)cc1` gave an activation of 3.9%.
For `O=C(c1ccc(N2CCCC2=O)cc1)N1CCN(c2ccc(C(F)(F)F)cc2[N+](=O)[O-])CC1`, the activation was 0.5%.
For `CCN(CC)C(=O)C1=C(C)N(Cc2ccc(F)cc2)C(=O)C(CC(=O)NC2CCCC2)C1` (stereo not drawn), the activation was 12.1%.
In the case of `Cc1ccc(S(=O)(=O)N(CCc2ccccc2)c2ccc3c(c2)C2CC3CCN2C(=O)OCc2ccccc2)cc1` (stereo not drawn), the activation is reported as -0.4%.
`C[C@H]1CN([C@@H](C)CO)C(=O)c2cc(-c3ccccc3F)cnc2O[C@H]1CN(C)C(=O)C1CCOCC1` was tested, and the activation was -7.74%.
`CCN(c1ccc(NC(=O)COC(=O)CCc2nc3ccccc3n2-c2ccccc2)cc1)C(C)C` gave an activation of -8.81%.
In the case of `COc1ccc(S(=O)(=O)N(C)C)cc1NC(=O)COC(=O)c1n[nH]c2ccccc12`, the activation is reported as 0.55%.
For `Cc1cc(/C=C2/SC(=O)N(CC(=O)N3CCCC3)C2=O)c(C)n1C`, the activation was -2.71%.
In the case of `C[C@@H]1CN([C@H](C)CO)C(=O)CCCn2cc(nn2)CO[C@H]1CN(C)S(C)(=O)=O`, the activation is reported as -6.01%.
